Source: PubChem
CYP2C9 act = CYP2C9 (human) activation; P11712; activation factor at 5 µM; hit rate 1.4% among 96,000; recombinant CYP2C9, luciferin-H conversion, luminescence; hits give high values; factor 1 = untreated enzyme, 0 = blocked;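 active means activation factor of 2 or more for CYP2C9 at a 5 µM dose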;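 further: 0 = sulfaphenazole-blocked wells and 1 = vehicle-only wells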
PLAP activator = activators of human placental alkaline phosphatase. P05187. purified PLAP enzyme, luminescent substrate read-out; hits give high values. activation fold at 20 µM. hit rate 1.2% among 96,000; in the data active means activation fold above about 2
CYP2C9 inhib = inhibitors of human CYP2C9; CYP2C9 Supersomes, luciferin-H conversion, luminescence; inhibition, % at 5 µM; hit rate 20% among 96,000; AID 777;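 active means blocking of liver enzyme CYP2C9 beyond about 50% at 5 µM, limit read from the data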
CYP2C19 inh = human CYP2C19 inhibition | CYP2C19 Supersomes, luciferin-H EGE luminescence, 30 min | hit rate 21% among 96,000 | P33261 | inhibition, % at 5 µM | AID 778;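 active means CYP2C19 inhibition above a set limit at 5 µM in the primary screen, cut at about 50% in these data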;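 further: plate controls were negative control wells for no effect and 2.5 mM tranylcypromine positive control for full effect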
Target sequence (P33261 whole entry, looked up): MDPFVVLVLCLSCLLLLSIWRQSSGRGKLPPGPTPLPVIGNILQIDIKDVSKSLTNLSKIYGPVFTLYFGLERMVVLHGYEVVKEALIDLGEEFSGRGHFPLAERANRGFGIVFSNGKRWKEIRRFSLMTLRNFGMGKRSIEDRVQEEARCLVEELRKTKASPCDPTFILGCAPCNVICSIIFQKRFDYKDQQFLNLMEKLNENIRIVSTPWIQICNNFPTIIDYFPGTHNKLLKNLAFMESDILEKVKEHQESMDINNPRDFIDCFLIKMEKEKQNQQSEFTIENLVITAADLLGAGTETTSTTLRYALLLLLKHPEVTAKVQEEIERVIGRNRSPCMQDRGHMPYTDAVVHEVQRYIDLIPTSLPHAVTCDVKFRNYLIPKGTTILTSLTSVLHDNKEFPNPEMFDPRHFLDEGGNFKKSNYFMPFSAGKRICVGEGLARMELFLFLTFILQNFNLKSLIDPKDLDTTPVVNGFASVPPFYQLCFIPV
CYP2C19 act = activators of human cytochrome P450 2C19. P33261. recombinant CYP2C19, luciferin-H EGE luminescence; hits give high values; 0 = fully inhibited enzyme, 1 = untreated enzyme. activation factor at 5 µM. 96,000 tested, under 10 active. AID 1025;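 active means activation factor of at least 2 at 5 µM in the primary screen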;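 further: 0 = wells with 2.5 mM tranylcypromine and 1 = vehicle-only wells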
The depositor's hits bear a star. An excerpt weighted towards active compounds, which were near 31% of everything screened.

SMILES | CYP2C9 act | PLAP activator | CYP2C9 inhib | CYP2C19 inh | CYP2C19 act
Cn1cnnc1SCCNS(=O)(=O)c1ccccc1 | 1 | 1.1 | -3 | 3 | 1
Cc1ccc(-c2nc(C#N)c(NCc3ccco3)o2)cc1 | 0.4 | 1 | 58* | 40 | 0.6
Cn1c(SCC(=O)O)nc2ccccc2c1=O | 1 | 1 | -4 | -17 | 1.2
CCOC(=O)C1(C)NC(c2ccc(OC)cc2OC)C2C(=O)N(c3cccc(OC)c3)C(=O)C21 (centres undefined) | 0.2 | 1.4 | 83* | 80* | 0.2
CCOC(=O)C(NC(C)=O)(OCc1ccc(F)cc1)C(F)(F)F (centres undefined) | 0.9 | 0.9 | 9 | 55* | 0.4
O=C(C1CC1)n1cc(C(=S)N2CCOCC2)c2ccccc21 | 0.8 | 1.1 | 23 | 44 | 0.6
CN1/C(=C/C(=O)c2cccs2)Sc2ccccc21 | 0.9 | 0.7 | 8 | 39 | 0.6
COc1ccc(C(=O)CSc2nnc(-c3ccco3)n2C)cc1 | 1 | 0.8 | -5 | 25 | 0.8
CC(C)[C@H](NC(=O)NCc1ccc(Cl)cc1)C(=O)O | 1.1 | 1.1 | -7 | -8 | 1.1
Cc1noc(C)c1C(=O)OCC(=O)NCCC1=CCCCC1 | 0.6 | 1.1 | 42 | 70* | 0.3
N#Cc1c(-c2ccco2)nc(SCC(=O)Nc2cccc(Cl)c2)[nH]c1=O | 0 | 1.3 | 99* | 60* | 0.4
O=C1c2ccccc2C(=O)N1CC(O)Cn1nnc2ccccc21 (centres undefined) | 0.7 | 1 | 34 | 59* | 0.4
COC(=O)c1ccc2nc(C(F)(F)F)[nH]c2c1 | 0.6 | 1 | 45 | 34 | 0.7
O=C(Nc1cccc2ccccc12)c1ccc(OC(=S)N2CCOCC2)cc1 | 1.1 | 1 | -7 | -12 | 1.1
CS(=O)(=O)N(CC(=O)Nc1cc(Cl)ccc1Cl)c1ccccc1Cl | 0.2 | 0.8 | 77* | 96* | 0
CC1(C)Cc2c(C#N)c(NCCN3CCOCC3)nc(-c3ccco3)c2CO1 | 0.7 | 1.7 | 28 | 23 | 0.8
CCCCCCCCNC(=O)CCNC(=O)c1ccc(C(C)(C)C)cc1 | 0.5 | 2* | 52* | 55* | 0.4
CCC(C)[C@H](NC(=O)NCc1ccc(Cl)cc1)C(=O)OC (some centres undefined) | 0.8 | 1.1 | 22 | 52* | 0.5
Cc1ccc(S(=O)(=O)N2CCC(O)(c3cccnc3)CC2)cc1 | 2.1* | 1.3 | -114 | 54* | 0.5
COc1ccc(C)cc1S(=O)(=O)N(C)CC(=O)NC1CCCCC1 | 0.9 | 1 | 7 | 22 | 0.8
O=C1C2C3C=CC(C3)C2C(=O)N1c1n[nH]c(-c2cccnc2)n1 (centres undefined) | 1 | 0.4 | 4 | 3 | 1
CC1=C(C(=O)OCC2CCCO2)C(c2ccncc2)C2=C(CCCC2=O)N1 (centres undefined) | 0.5 | 1.1 | 48 | 75* | 0.2
Cc1cccc(-n2nnc(C(=O)N3CCc4ccccc4C3)c2N)c1 | 3.2* | 1 | -223 | 12 | 0.9
Cc1cccc(N2CCN(C(=O)CS(=O)(=O)Cc3nc(-c4ccccc4F)oc3C)CC2C)c1 (centres undefined) | 0.1 | 1.5 | 87* | 56* | 0.4
COc1ccc2c(c1)C1NC(=S)N[C@@](C)(O2)C1C(=O)Nc1ccccc1 (some centres undefined) | 1.1 | 0.8 | -10 | -14 | 1.1
SMILES | CYP2C9 act | PLAP activator | CYP2C9 inhib | CYP2C19 inh | CYP2C19 act
Cc1oc(-c2ccc(Cl)cc2)nc1CS(=O)CC(=O)NCc1cccs1 (centres undefined) | 0.6 | 1.5 | 40 | 11 | 0.9
CCOC(=O)N1CCC(NC(=O)C2CCCN(S(=O)(=O)c3cccc4nsnc34)C2)CC1 (centres undefined) | 1 | 1.4 | 1 | -8 | 1.1
COc1cccc(C2(O)CCN(C(=O)c3cccs3)CC2)c1 | 0.7 | 1 | 25 | 46 | 0.5
O=C(NCCc1ccncc1)Nc1ccccc1Cl | 0.2 | 0.9 | 82* | 89* | 0.1
CC(C)c1ccc(CNc2ccc(N3CCOCC3)cc2)cc1 | 1 | 1.3 | 0 | 95* | 0
CC(=O)Nc1cn(C(C)=O)c(C)n1 | 0.8 | 0.9 | 19 | -1 | 1
CC(=O)Nc1cccc(NC(=O)CSc2nnnn2C(C)C)c1 | 0.8 | 0.9 | 17 | 42 | 0.6
COc1ccc(S(=O)(=O)N2CCCC(C(=O)NCc3ccco3)C2)cc1Cl (centres undefined) | 1.5 | 1.2 | -45 | 33 | 0.7
CCOC(=O)c1c(C)oc(/N=C/c2ccccc2O)c1C#N | 0.7 | 0.9 | 29 | 13 | 0.9
COc1ccc(-c2nnc3ccc(SC)nn23)cc1 | 0.9 | 1.1 | 15 | 2 | 1
FC(F)(F)c1cc(-c2ccccc2)nc(NCc2cccnc2)n1 | 0.3 | 0.9 | 73* | 93* | 0.1
C/C(=N/NC(=O)CNc1ccc(C)cc1)c1ccc(Br)s1 | 1 | 1.2 | 0 | -1 | 1
